Reference: PubChem BioAssay AID2279 (Southern Research Specialized Biocontainment Screening …, 2010)
Entries with a potency or affinity are not part of this list.

test: CCR5-tropic HIV-1 fusion blockers – cell-based, CCR5-tropic Env, dose response (AID 2279); settings: CCR5-tropic HIV-1 Env, reporter read-out; series mostly up to 50 µM; inhibition: at the top concentration; call rule not given here

inhibition, inactive:
O=C(O)c1cc(-c2ccc(/C=C3\NC(=O)N(c4ccc(Cl)cc4)C3=O)o2)ccc1Cl -0.12%
CCN1C(=O)/C(=C\c2ccc(-c3ccc([N+](=O)[O-])cc3OC)o2)SC1=Nc1cccc(C(=O)O)c1 11.7%
CCCCCc1c2c(cc(O)c1C(=O)O)OC(=O)c1c(cc(OC)cc1C(=O)CCCC)O2 12.6%
O=C1NN(c2ccc(Cl)cc2)C(=O)/C1=C\c1ccc(-c2cccc(C(=O)O)c2)o1 19.7%
CSc1ccc(C(c2c(C(=O)O)[nH]c3ccccc23)c2c(C(=O)O)[nH]c3ccccc23)cc1 -22.7%
Cc1cc(C)cc(-n2cccc2/C=C2/C(=N)N3C(=NC2=O)SN=C3S(C)(=O)=O)c1 4.76%
COc1ccc(-c2csc(NC(=O)CSc3nc(C)nc4sc(C(=O)O)c(C)c34)n2)cc1 -1.45%
N=C1/C(=C\c2ccc(-c3cccc(C(=O)O)c3)o2)C(=O)N=C2SC=C(c3ccccc3)N12 16.1%
N#Cc1c(-c2ccccc2)nc(SCC(=O)Nc2ccc(OC(F)(F)Cl)cc2)[nH]c1=O -0.77%
CC(C)(C)OC(=O)N1CCC(c2cc(=O)n3[nH]cc(C(=O)Nc4ccc(F)c(Cl)c4)c3n2)CC1 5.55%
CCc1nnc(NS(=O)(=O)c2ccc(NC(=S)NC(=O)/C=C/c3ccc(C(C)C)cc3)cc2)s1 37.6%
O=C(O)COc1ccccc1/C=N/NC(=O)CSc1nnc(SCc2cccc3ccccc23)s1 -0.33%
COc1cc(/C=C2\SC(=Nc3ccccc3)N(CCc3c[nH]c4ccccc34)C2=O)ccc1OC(C)C(=O)O (stereo not given) 36.7%
C/C(=N\Nc1ccc(C(=O)O)cc1)c1ccc2c(c1)Nc1ccccc1S2 27.4%
COc1cc(/C=C2\S/C(=N/S(=O)(=O)c3ccc(C)cc3)NC2=O)c([N+](=O)[O-])cc1OC -8.6%
O=C(O)c1ccc(/C=N/NC(=O)c2ccc(CN3c4cccc5cccc(c45)S3(=O)=O)cc2)cc1 -6.34%
CC(C)(C)c1ccc(S(=O)(=O)/N=C2\C=C(NS(=O)(=O)c3ccccc3)C(=O)c3ccccc32)cc1 13.5%
CCOc1cc(/C=C2\C(=N)N3N=C(S(C)(=O)=O)SC3=NC2=O)ccc1OCCOc1cccc(OC)c1 5.44%
CS(=O)(=O)C1=NSC2=NC(=O)/C(=C\c3ccc(OC(=O)c4ccco4)c(Br)c3)C(=N)N21 16.8%
O=C(COc1ccc2ccccc2c1)Nc1cccc(C(=O)Nc2ccccc2C(=O)O)c1 1.46%
CCOc1cc(/C=C2/C(=N)N3C(=NC2=O)SN=C3S(=O)(=O)C(C)C)ccc1OC(=O)c1ccco1 -12.2%
CC1=C(C#N)C(=O)NC(=O)/C1=C\c1ccc(-c2cc(C)c(C)cc2[N+](=O)[O-])o1 0.21%
O=C(O)c1[nH]c2ccccc2c1C(c1ccccc1)c1c(C(=O)O)[nH]c2ccccc12 -7.23%
Cc1c(CC(=O)O)c(=O)oc2c(C)c3occ(-c4ccc(Br)cc4)c3cc12 31.7%
O=C(CN1C(=O)S/C(=C\C=C\c2ccccc2)C1=O)Nc1ccccc1C(=O)O 0.8%
O=C(O)c1cccc2c(-c3ccccc3)c(-c3ccccc3)[nH]c12 13%
O=C(O)c1cc(N2N=C(C(F)(F)F)/C(=C/C=C/c3ccco3)C2=O)ccc1Cl 17.9%
O=C(O)CCN1C(=O)/C(=C\c2cccc(OCC(=O)Nc3ccc(Cl)cc3)c2)SC1=S 1.86%
O=C(O)c1ccc(Cl)c(S(=O)(=O)Nc2ccccc2C(=O)Nc2ccc(Cl)cc2)c1 -12.6%
COc1cc(/C=C2/SC(=S)N(Cc3ccccc3)C2=O)ccc1OCC(=O)O 23.6%
O=C1NN(c2ccc(Cl)c(Cl)c2)C(=O)/C1=C/c1cccc(OC(=O)c2cccs2)c1 16.1%
COc1cccc(-c2nc(SCC(=O)Nc3nc(-c4ccccc4)c(C)s3)[nH]c(=O)c2C#N)c1 -9.79%
Cc1c(Cl)cccc1NS(=O)(=O)c1ccc2c(c1)C1C=CCC1C(c1ccc(C(=O)O)cc1)N2 (stereo not given) 39.9%
O=C(O)c1[nH]c2ccccc2c1C(c1c(F)cccc1Cl)c1c(C(=O)O)[nH]c2ccccc12 7.54%
O=C1NN(c2ccc(Cl)c(Cl)c2)C(=O)/C1=C/c1ccc(-c2ccccc2C(=O)O)o1 -10.8%
